Records with an inconclusive call do not appear. A number with no mark means an inactive call. Activity calls are given as the source filed them. The call rests on the fitted dose curve; in most records, active means well fitted activation curve with a large enough effect in the signal ratio; inconclusive means small, poorly fitted or top-dose-only effect, or effect the other way, or a change in a side signal; inactive means flat fitted curve, though single readings scatter; the % refers to the signal ratio.
Test: qHTS assay for small molecule agonists of the antioxidant response element (ARE) signaling pathway (AID 651741); on activation: % of control where 0% means no effect
Details: HepG2 ARE-bla reporter, beta-lactamase FRET ratio, 16 h; series mostly up to 96 µM; activation: at the top concentration
Text: National Center for Advancing Translational Sciences [NCATS]
NIH Chemical Genomics Center [NCGC]
U.S. Environmental Protection Agency [EPA]
National Institutes of Environmental Health Sciences [NIEHS]
National Toxicology Program [NTP]
Oxidative stress has been implicated in the pathogenesis of a variety of diseases ranging from cancer to neurodegeneration. The antioxidant response element (ARE) signaling pathway plays an important role in the amelioration of oxidative stress. The CellSensor ARE-bla HepG2 cell line (Invitrogen) can be used for analyzing the Nrf2/antioxidant response signaling pathway. Nrf2 (NF-E2-related factor 2) and Nrf1 are transcription factors that bind to AREs and activate these genes. The CellSensor ARE-bla Hep G2 cell line contains a beta-lactamase reporter gene under control of the Antioxidant Response Element (ARE) stably integrated into HepG2 cells. The activation of the report gene under culture conditions can be detected by fluorescence intensity. This cell line can be used to screen chemicals in a 1536-well plate format and to identify agonists that induce oxidative stress.
The ARE-bla cells were dispensed at 2,000 cells/5 ul/well in 1536-well black wall/clear bottom plates using a Multidrop dispenser. After the assay plates were incubated at a 37 C/5% CO2 incubator for 5 hours, 23 nL of compounds dissolved in DMSO, positive controls or DMSO only was transferred to the assay plate by a pin tool. The plates were incubated at 37 C for 16 hours. After 1 uL of LiveBLAzer B/G FRET substrate was added using a Flying Reagent Dispenser, the plates were incubated at room temperature for 2 hours, and fluorescence intensity was measured by an Envision plate reader.
Potency means the concentration at half of the fitted maximal effect.

| Compound | activation [%] | Potency |
| --- | --- | --- |
| CC(C)(O)C(=O)O | -0.189 |  |
| Cc1cc(C)c(N)cc1C | 0.888 |  |
| C=C(C)C(=O)OC | 7.56 |  |
| CC(=O)c1nccs1 | 1.18 |  |
| C1CCCC1 | 12.2 |  |
| O=[N+]([O-])c1ccc(CCO)cc1 | -0.571 |  |
| CC(=O)OCCC(C)C | 5.9 |  |
| CC(C)c1ccccc1 | -3.04 |  |
| O=C(O)c1ccc(C(=O)O)cc1 | 3.91 |  |
| CN(C)CCCCl | 4.52 |  |
| CC1CCCO1 (stereo not given) | 0.365 |  |
| CC(=O)C1(C)CC2=C(CCCC2(C)C)CC1C (stereo not given) | 0.102 |  |
| CC(=O)c1cc(C)oc1C | 1.3 |  |
| Nc1cc([N+](=O)[O-])ccc1C(=O)O | 3.92 |  |
| CC(=O)Nc1ccccc1C | 2.03 |  |
| BrC/C=C/CBr |  | 42.2 µM (active) |
| Nc1cc(Cl)c(N)c(Cl)c1 |  | 42.2 µM (active) |
| O=C(Cl)c1cccc([N+](=O)[O-])c1 | 11.1 |  |
| Nc1c(Cl)cc(Cl)cc1Cl | 6.27 |  |
| C[C@@H]1CC2(OC3C[C@@]4(C)C5=CC[C@H]6C(C)(C)C(O[C@@H]7OC[C@@H](O)[C@H](O)[C@H]7O)CC[C@@]67C[C@@]57CC[C@]4(C)C31)OC(O)C1(C)OC21 (stereo not given in full) |  | 75 µM (active) |

| Compound | activation [%] | Potency |
| --- | --- | --- |
| CCOc1ccc(NC(C)=O)cc1N | 6.21 |  |
| N#CC1(O)CCCCC1 | -2.32 |  |
| CC(=O)c1ccccc1[N+](=O)[O-] | 5.38 |  |
| O=C(O)CCSSCCC(=O)O | 10.1 |  |
| CC1(N)CCC(C(C)(C)N)CC1 (stereo not given) | 4.59 |  |
| Cc1ccc(S(=O)(=O)NC2CCCCC2)cc1 | 4.82 |  |
| Cc1cc(C)cc([N+](=O)[O-])c1 | 4.73 |  |
| CC(=O)OC(C)C | 1.48 |  |
| N#CCc1ccccc1[N+](=O)[O-] |  | 42.2 µM (active) |
| Cc1ccccc1C#N | 6.4 |  |
| CCCCC(C=O)CC (stereo not given) | -3.24 |  |
| CC(C)C=O | -0.735 |  |
| CCCCC(CC)CNCC(CC)CCCC (stereo not given) | -0.419 |  |
| CC(O)CC(C)O (stereo not given) | 2.87 |  |
| O=C1OC(=O)c2cc([N+](=O)[O-])ccc21 | 3.2 |  |
| CNc1ccccc1 | -2.47 |  |
| CSCCC=O | 3.79 |  |
| O=[N+]([O-])c1cc(C(F)(F)F)ccc1Cl | 2.27 |  |
| O=P(O)(OCc1ccccc1)OCc1ccccc1 | 4.77 |  |
| CCCCCCCCN | -1.22 |  |
